FMDV Renilla: Primary qHTS Assay for Foot and Mouth Disease Virus Antivirals against NCGC Sytravon and CBC Compound Libraries: Renilla Luciferase Signal; FMDV replicon cells, Renilla luciferase signal; hit rate 0.32% among 120,000; AID 1745857, 2022; Potency, µM (titrated, usually from 57.5 µM), hits mostly inhibitors; also: nearly all actives have a fitted effect of over 55% in size
FMDV FLuc: Primary qHTS Assay for Foot and Mouth Disease Virus Antivirals against NCGC Sytravon and CBC Compound Libraries: Firefly Luciferase Signal. Potency, µM (top dose mostly 57.5 µM), most hits filed as inhibitors. AID 1745856, 2022. hit rate 0.23% among 120,000. FMDV antiviral cell assay, firefly luciferase signal; also: nearly all actives have a fitted effect of over 60% in size
Of the large screens only hits and unclear results are named; the others gave an inactive call. Most compounds without a hit are left out; they make up all but 0.45% or so of the library. Calls follow the shape of the full dose curve.

COc1ccc(CNc2cc(-c3ccc(OC)cc3)nc3nncn23)cc1	none
COC(=O)C1CCN(c2nc3ccccc3nc2C(C#N)C(=O)NCc2ccccc2)CC1 (centres undefined)	none
O=C(NCc1ccccn1)c1ccc(C2CCCCC2)cc1	none
O=C(COC(=O)CNC(=O)c1ccc2ccccc2c1)Nc1ncc(Cl)cc1Cl	none
CC(C(=O)Nc1cc(Cl)cc(Cl)c1)N1CCN(c2ccc(O)cc2)CC1 (centres undefined)	none
O=S(=O)(c1cccc(F)c1)N1CCC(Oc2ccc(-n3cnnn3)cc2)CC1	FMDV Renilla inconclusive, FMDV FLuc 22µM
CC(=O)Nc1ccc(S(=O)(=O)N2CCC(Oc3ccc(-n4cnnn4)cc3)CC2)cc1	none
CC(=O)OC1CCC2(C=O)[C@H]3CCC4(C)C(C5=CC(=O)OC5)CCC4(O)[C@@H]3CCC2(O)C1 (some centres undefined)	FMDV Renilla 2.51µM, FMDV FLuc 1.41µM
Cc1c(O)ccc2c(CN3CCN(c4cccc(C(F)(F)F)c4)CC3)cc(=O)oc12	FMDV Renilla 12.6µM, FMDV FLuc 12.6µM
O=C(CCCCn1c(=O)[nH]c2ccsc2c1=O)N1CCN(c2cccc(C(F)(F)F)c2)CC1	FMDV FLuc inconclusive
CCS(=O)(=O)c1ncc(Cl)c(C(=O)Nc2c(C(=O)Nc3cccc(C)c3)oc3ccccc23)n1	none
Cc1ccc(S(=O)(=O)N(C)C)cc1NC(=O)COc1ccc2cc(Br)ccc2c1	none
COc1ccccc1NC(=O)CSc1ccc(-c2sc(C)nc2C)nn1	none
CC(=O)c1c(C)[nH]c(C(=O)OC(C)c2nnc(-c3cccc(C)c3)o2)c1C (centres undefined)	none
CC(=O)c1c(C)[nH]c(C(=O)OC(C)c2nc(-c3ccccc3)no2)c1C (centres undefined)	FMDV Renilla 28µM, FMDV FLuc inconclusive
Cc1nc2nncn2c(NCc2ccc(Cl)cc2)c1C	FMDV Renilla 1.4µM, FMDV FLuc inconclusive
O=C(Nc1ccccc1-c1nc2ccccc2s1)c1ccc(F)cc1	none
O=C(NCc1ccncc1)c1ccc(C2CCCCC2)cc1	FMDV Renilla 3.5µM, FMDV FLuc inconclusive
CCOC(=O)c1cc(-c2ccco2)nc2c1c(C)nn2-c1ccccc1Cl	none
CCC1c2ccsc2CCN1C(=O)CCC(=O)N1CCN(S(=O)(=O)c2ccccc2)CC1 (centres undefined)	none
Cc1ccccc1-n1c(/C=C/c2c(C)n(C)c3ccccc23)nc2ccccc2c1=O	none
Brc1ccc(-c2noc(Cc3cccs3)n2)o1	none
O=C(/C=C/c1ccc(-c2ccccc2Cl)o1)c1ccccc1Br	none
CCC(C)c1ccccc1NC(=O)Cn1cnc2c1c(=O)n(C)c(=O)n2C (centres undefined)	none
CC12CC[C@H]3[C@@H](CCC4(O)CC(O)CCC34/C=N/O)C1(O)CCC2C1=CC(=O)OC1 (some centres undefined)	FMDV Renilla 1.78µM, FMDV FLuc 1.41µM
COC(=O)C1(NC(=O)COc2cccc(F)c2)CCCCC1	none
O=C(/C=C/c1ccc(-c2ccc(Cl)c(Cl)c2)o1)c1ccc(F)cc1	none
Cc1ccc(NC(=O)c2ccc3c(c2)NC(=O)c2ccccc2S3)cc1	FMDV Renilla 6.3µM, FMDV FLuc inconclusive
CCN1C(=O)COc2ccc(-c3nc(NC(=O)c4ccccc4)sc3C)cc21	FMDV Renilla 10µM, FMDV FLuc 14.1µM
CCOCN(C(=O)Cn1c(C)nc2ccccc21)c1c(C)cccc1CC	none
O=C(/C=C/c1ccco1)OCC(=O)C12CC3CC(CC(C3)C1)C2	none
Fc1ccc(-c2cc(C(F)(F)F)nc(NCc3ccccc3)n2)cc1	none
C(#CCN1CCOCC1)CC(c1ccccc1)c1ccccc1	none
COc1ccc(OC(=O)CSc2nnc(-c3ccc(F)cc3)o2)cc1	none
O=[N+]([O-])c1ccc(N/N=C/c2c[nH]c3ccccc23)c(S(=O)(=O)Nc2ccccc2Cl)c1	none
O=C(Oc1ccc(F)cc1)c1ccc(-c2nc3ccccc3s2)s1	FMDV FLuc 10µM
CCc1nc(NCc2ccncc2)c(C#N)c2c1CCCC2	FMDV Renilla inconclusive, FMDV FLuc 7.1µM
CCOc1ccc(S(=O)(=O)Nc2ccccc2-c2nnc3n2CCCCC3)cc1OCC	none
CC(CNC(=O)NCc1ccc(F)cc1)CN1CCN(C)CC1 (centres undefined)	none
Cc1ccc2c(=O)c(-c3nc(-c4ccc(Cl)cc4)no3)cn(CC(=O)NCc3ccco3)c2n1	none
Cc1c(O)ccc2c(CN3CCN(Cc4cccc(C(F)(F)F)c4)CC3)cc(=O)oc12	none
O=[N+]([O-])c1ccc(/C=N/NC(=S)Nc2ccccc2)cc1	none
Cc1cc(C)cc(OCC(O)Cn2c(C)cc(=O)n3ncnc23)c1 (centres undefined)	none
COC(=O)c1ccccc1NC(=O)CN1C(=O)CN=C(c2ccccc2Cl)c2cc(Cl)ccc21	none
CC(C(=O)NC(N)=O)N1CCN(c2ccccc2F)CC1 (centres undefined)	none
CCCNc1ncnc2onc(C)c12	none
CCN1CCN(CCOc2ccc3c(=O)c(-c4ccc(Cl)cc4)coc3c2)CC1	FMDV Renilla 17.8µM
Cc1nc2ccccc2c(=O)n1-c1ccc(NC(=O)c2cccc([N+](=O)[O-])c2)cc1	none
O=C(Nc1ccccn1)c1ccc(C2SCCCS2)cc1	FMDV FLuc 13µM
C[C@H]1O[C@@H](O[C@H]2CC[C@]3(C=O)[C@H]4CC[C@]5(C)[C@H](C6=CC(=O)OC6)CC[C@]5(O)[C@@H]4CC[C@]3(O)C2)C[C@H](O)[C@@H]1O	FMDV Renilla 0.251µM, FMDV FLuc inconclusive
Cc1ccc(OCn2ccc(C(=O)NCc3c(C)nn(C)c3C)n2)c(C)c1	FMDV Renilla 10µM, FMDV FLuc 13µM
CCc1ccc(C2CC(=O)N3CN(Cc4ccccc4)CSC3=C2C#N)cc1 (centres undefined)	none
COc1ccc(CCNc2ncnc3onc(C)c23)c(OC)c1	FMDV Renilla 0.89µM, FMDV FLuc inconclusive
N=C(N)c1cccc(OCc2cccnc2)c1	none
COc1ccc(CCNc2oc(COc3cccc(C)c3)nc2C#N)cc1OC	none
Cc1ccc(-n2nnc3c(N4CCN(C(=O)Cc5cccs5)CC4)ncnc32)cc1	none
Cc1ccc(NC(=O)C2=C(c3ccccc3)NC(=S)NC2c2ccc(Cl)cc2)cc1 (centres undefined)	none
O=C(Nc1ccc(Cl)cc1)Nc1ccc(Cl)c(C(F)(F)F)c1	FMDV Renilla 7.1µM, FMDV FLuc inconclusive
C[N+]1(CCCCCCCCCCCCCO)CCCC1	FMDV Renilla 20µM, FMDV FLuc inconclusive
Cc1cccc(C)c1NC(=O)c1ccc2ncsc2c1	FMDV FLuc 22µM
C=CCNc1oc(-c2ccco2)nc1S(=O)(=O)c1ccc2c(c1)OCCO2	none
COc1ccc(-c2cc(C(F)(F)F)nc(NCc3ccccc3)n2)cc1	FMDV Renilla 4µM, FMDV FLuc inconclusive
CS(=O)(=O)N1CCCc2cc(C(=O)c3cc4ccccc4o3)ccc21	FMDV Renilla inconclusive
Cc1cccc(COc2ccc(/C=C(\C#N)c3nc4ccccc4[nH]3)cc2)c1	FMDV Renilla inconclusive
O=C1CN=C(c2ccccc2Cl)c2cc(Cl)ccc2N1Cc1cccc(Cl)c1	FMDV Renilla 31.6µM, FMDV FLuc 25.1µM
CC(C)Oc1cccc(Cn2cnc3c2c(=O)n(C)c(=O)n3C)c1	FMDV Renilla 3.5µM, FMDV FLuc 3.5µM
Cc1ccc(C(=O)c2ccc(Oc3ccc(C)c(C)c3)cc2)cc1	none
C[N+](CCOCc1ccccc1)(CCOCc1ccccc1)CCOCc1ccccc1	FMDV Renilla 28.2µM, FMDV FLuc inconclusive

Screening results deposited in PubChem BioAssay by National Center for Advancing Translational Sciences (NCATS).
